Compounds without any hit were thinned out: in the full panel of roughly 79,000, 15% have a hit. Rule as the data show it: active = growth inhibition above about 70%; inactive = the rest.
Experiments:
[1] = NCI Yeast Anticancer Drug Screen. Data for the rad50 strain (AID 155);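 also: 0% = growth of vehicle-only cultures of the same strain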; conditions: S. cerevisiae rad50 strain growth inhibition; at 50.0 µM; active compounds read high
How it was run: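 Genetically altered yeast (DNA repair pathway); compound treatment; growth inhibition vs vehicle ctrl.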

[2] = NCI Yeast Anticancer Drug Screen. Data for the mec2-1 strain (AID 157); conditions: S. cerevisiae mec2-1 strain, at 50.0 µM, active compounds read high
How it was run: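 Strain: mec2-1 (DNA repair/cell cycle alteration). Compound exposure, then growth measured; inhibition expressed relative to vehicle.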

[3] = NCI Yeast Anticancer Drug Screen. Data for the sgs1 mgt1 strain (AID 161);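 also: 0% = growth of cultures given vehicle only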; conditions: S. cerevisiae sgs1 mgt1 strain, at 50.0 µM, active compounds read high
How it was run: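 Inhibition of yeast growth, normalised to vehicle-treated controls, is reported for a strain bearing genetic alterations in DNA damage repair.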

[4] = NCI Yeast Anticancer Drug Screen. Data for the cln2 rad14 strain (AID 165);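 also: 0% = growth equal to vehicle treated cultures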; conditions: S. cerevisiae cln2 rad14 strain, at 50.0 µM, active compounds read high
How it was run: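 Compounds are applied to the cln2 rad14 yeast strain, and growth is then compared with that of vehicle-treated cultures to give inhibition.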

[5] = NCI Yeast Anticancer Drug Screen. Data for the bub3 strain (AID 167); conditions: S. cerevisiae bub3 mutant strain, at 50.0 µM, active compounds read high
How it was run: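 Yeast carrying a defined mutation is treated with each compound, and growth is compared with that of vehicle-exposed cells to give inhibition.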

[6] = NCI Yeast Anticancer Drug Screen. Data for the mlh1 rad18 strain (AID 175); conditions: S. cerevisiae mlh1 rad18 strain growth inhibition; at 50.0 µM; active compounds read high
How it was run: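 Read-out is yeast growth inhibition, calculated against vehicle-only controls. The compound was applied to a strain engineered with DNA damage repair alterations.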

Measured: growth inhibition

c1ccc(-c2ccc(C(=C(c3ccc(-c4ccccc4)cc3)c3ccc(-c4ccccc4)cc3)c3ccc(-c4ccccc4)cc3)cc2)cc1
inactive: [1] 1.1% | [2] -0.85% | [3] -9.9% | [4] -4.15% | [5] -4.7% | [6] -12.6%

CC(C)C(=O)Nc1ccccc1
inactive: [1] 2.9% | [2] -11.9% | [3] 2.7% | [4] -25.6% | [5] -13.6% | [6] 15.6%

C/C(=N\NS(=O)(=O)c1ccc(C)cc1)P(=O)(O)O
inactive: [1] -6.85% | [2] -13.4% | [3] -24.7% | [4] 8.1% | [5] -16.1% | [6] 22.6%

CCCCOC1OC[N+](C)(C)CC1(C)C (stereo unspecified)
inactive: [1] 20.2% | [2] -2.65% | [3] -10.1% | [4] 3.7% | [5] -0.45% | [6] 26.2%

c1ccc2c(c1)CCc1c-2n[nH]c1-c1[nH]nc2c1CCc1ccccc1-2
inactive: [1] -12.1% | [2] -10% | [3] -1.3% | [4] -21.9% | [5] -26.2% | [6] -5%

CCOC(=O)/C(=C\c1ccc(N(C)C)cc1)S(=O)(=O)C(F)(F)C(F)(F)C(F)(F)C(F)(F)F
inactive: [1] 2% | [2] 9.6% | [3] 6.1% | [4] -9.7% | [5] 4.75% | [6] 15.2%

CCN(CC)CCCNc1cccc2nc(Cl)ccc12
inactive: [1] 12.1% | [2] 18.6% | [3] 37.2% | [4] 24.5% | [5] 2.65% | [6] 9.25%

NNC(=O)C(=O)O
inactive: [1] 14.4% | [2] -2.95% | [3] 20.2% | [4] -15% | [5] 15.3% | [6] 14.8%

O=[N+]([O-])c1ccc(C(O)C(c2ccccc2)S(=O)(=O)N2CCCCC2)cc1 (stereo unspecified)
inactive: [1] 40.6% | [2] -2.75% | [3] 17.1% | [4] -31.9% | [5] -0.5% | [6] 24.9%

CCc1cccc(OC(=O)CCl)c1
inactive: [1] 3.1% | [2] 7.5% | [3] -1.65% | [4] -24.4% | [5] -17.8% | [6] -5.1%

CCNc1ccc(S(=O)(=O)O)cc1C(=O)O
inactive: [1] 0.45% | [2] 4.05% | [3] 0% | [4] -11.8% | [5] 1.25% | [6] -4.6%

On1ccc(N2CCOCC2)cc1=NC1CCCCC1
inactive: [1] 25.9% | [2] 14.9% | [3] 14.5% | [4] 17.6% | [5] 3.7% | [6] 25.7%

COCN(Cc1ccccc1)C[Si](C)(C)C
inactive: [1] 39.5% | [2] 2% | [3] 1.3% | [4] -20% | [5] 14.2% | [6] -9.6%

Cc1ccc(C(=O)/C=C\C=C\c2ccccc2)cc1
inactive: [1] 16.6% | [2] 27.7% | [3] 41.6% | [4] -3.7% | [5] 50.6% | [6] 19.8%

COc1ccc(NC(=O)Nc2ccc(Br)cc2)cc1
inactive: [1] -9.55% | [2] 5.7% | [3] -0.15% | [4] -34% | [5] -4.6% | [6] -15.2%

O=C1/C(=C/c2ccc([N+](=O)[O-])cc2)CCCc2ccccc21
inactive: [1] 11.1% | [2] 6.8% | [3] 22.9% | [4] -22.3% | [5] -0.95% | [6] 21.9%

CC(C)CC(=O)Cc1nc2n(c1O)C(=N)N=N2
inactive: [1] -35.5% | [2] -15.9% | [3] -14.2% | [4] -40.7% | [5] -11.8% | [6] -20.1%

CNC(=O)NS(=O)(=O)c1cccc([N+](=O)[O-])c1
inactive: [1] -0.3% | [2] 5.35% | [3] -8.3% | [4] 1.9% | [5] -21.6% | [6] -17.3%

Cc1ccc(N=C=O)cc1N1C(=O)N(c2cc(N=C=O)ccc2C)C1=O
inactive: [1] -41.5% | [2] -55% | [3] -48% | [4] -139% | [5] -10.5% | [6] -60.4%

O=C1NN2CCN=C2c2ccccc21
inactive: [1] -60.5% | [2] -30% | [3] -22.7% | [4] -16.4% | [5] -6.5% | [6] -16.4%

C=CCNC(=S)NNC(=S)NCC=C
inactive: [1] 9.55% | [2] 34.1% | [3] 10.4% | [4] 3.6% | [5] -16.4% | [6] 22.2%

O=C(/C=C/c1ccccc1Cl)c1ccc(Cl)c(Cl)c1
inactive: [1] 28.7% | [2] 0.2% | [3] 2.1% | [4] 12% | [5] 15.4% | [6] 29.4%

COc1cccc2c(=O)oc(-c3ccc(C(C)(C)C)cc3)nc12
inactive: [1] 16.4% | [2] 8.8% | [3] 18.4% | [4] 1.3% | [5] 13.4% | [6] 30.9%

COC(=O)C1CCc2ccccc2C1=O (stereo unspecified)
inactive: [1] -12.6% | [2] -13.7% | [3] 1.95% | [4] 6.4% | [5] 2.7% | [6] 12.2%

C=CC(C)(C)c1c2c(c(O)c3c(=O)c4ccc(O)c(O)c4oc13)C=CC(C)(C)O2
inactive: [1] -12.2% | [2] -12% | [3] 3.35% | [4] -5.2% | [5] -7.7% | [6] -4.05%

CCOC(=O)C(Cc1ccccc1Cl)(Cc1ccccc1Cl)c1ccccc1
inactive: [1] 7.15% | [2] -17.1% | [3] -10.5% | [4] -79.5% | [5] -4.95% | [6] 1.3%

Cc1cc(C)nc(C)c1.[Cl-].[Cl-].[Cl-].[Cl-].[Pt+2]
inactive: [1] 8.9% | [2] 9.25% | [3] -7.5% | [4] 7.4% | [5] 2.6% | [6] 7.1%

CC(C)CC(C)(O)C#CC(C)(O)CC(C)C (stereo unspecified)
inactive: [1] -1.8% | [2] -25.4% | [3] -12.7% | [4] -31.4% | [5] 4.55% | [6] -22.2%

ON(CCc1ccncc1)Cc1ccccc1
inactive: [1] 1.6% | [2] -31.1% | [3] -20.1% | [4] 2.95% | [5] -56.3% | [6] 15.5%

Cc1cc(C)c2ccc(NC(=O)CCC(=O)O)nc2n1
inactive: [1] -15.1% | [2] -32.5% | [3] 7.45% | [4] 10.7% | [5] -27.4% | [6] -13.4%

Cc1nc([N+](=O)[O-])cn1CC(Cl)Cn1cc([N+](=O)[O-])nc1C
inactive: [1] -4.65% | [2] -12.4% | [3] -18.7% | [4] 9.7% | [5] -25.1% | [6] 14.2%

OC1C/C=C/CCCCC1 (stereo unspecified)
inactive: [1] -11% | [2] -5.75% | [3] -3.55% | [4] 1.95% | [5] 3.3% | [6] -4.4%

CC(C)COC1=CC(=O)c2ccccc2C1=O
inactive: [1] 16.4% | [2] 17.4% | [3] 18.6% | [4] -1.05% | [5] 35% | [6] -7%

S=C1SCN(c2ccc3c(c2)OCO3)CN1c1ccc2c(c1)OCO2
inactive: [1] -24.4% | [2] -33.9% | [3] 20.9% | [4] -0.6% | [5] -1.05% | [6] -20.1%

Cc1ccc(Nc2nc(NS(=O)(=O)c3cc(C)c(Cl)cc3S)n(C)n2)cc1
inactive: [1] -15.1% | [2] -33.5% | [3] -29.7% | [4] -7.1% | [5] -32.9% | [6] -21.8%

CC1Cn2c(nccc2=O)S1 (stereo unspecified)
inactive: [1] -15.1% | [2] -14.2% | [3] -33.4% | [4] 1.9% | [5] 3.5% | [6] -29.1%
